{"source": "PubChem BioAssay (NCI)", "note": "Values joined by “and” are separate entries in the source; they are usually repeats but may differ in a detail not shown here. Equal values may be shown once. About 83,000 compounds went through this panel and 20% of them were active in at least one assay; those are over-represented in the sample as a whole.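 In brief: 96-well plates, 48 h treatment, single concentration, percent growth endpoint.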 A number with no mark means an inactive call. Active and inactive are the calls of the source. The calls were made as follows: active = growth percent below 10; inactive = the rest.", "data": [{"tested_on": "MDA-MB-468 breast", "experiment": "NCI-60 one-dose screen, 48 h (100 = growth as untreated, 0 = no growth, -100 = all killed)", "conditions": "10 µM unless noted", "values": [{"smiles": "Clc1ccccc1-c1cnn2cc(-c3ccccc3)cnc12", "growth": "90.8%"}, {"smiles": "Cc1cc(N)c2ccccc2[n+]1CCCCCCCCCC[n+]1c(C)cc(N)c2ccccc21", "growth": "-55.7% (active)"}, {"smiles": "N#CC1=C(N)Oc2c(sc3c(F)cccc23)C1c1ccc(Cl)cc1", "note": "(centres undefined)", "growth": "-42.2% (active)"}, {"smiles": "NCCSC(c1ccccc1)(c1ccccc1)c1ccccc1", "growth": "8.69% (active)"}, {"smiles": "Cc1[nH]c(=S)[nH]c(=O)c1C", "growth": "112%"}, {"smiles": "C/C(=N/O)c1ccc(NC(=O)Cn2nc(-c3ccc(Cl)cc3)nc2N)cc1", "growth": "100%"}, {"smiles": "Cc1ccc(C2CC(c3cccc(Nc4ccncc4)c3)=NN2c2cc(Cl)cc(Cl)c2)cc1", "note": "(centres undefined)", "growth": "-30% (active)"}, {"smiles": "O=C1c2ccccc2C(=O)c2c1ccc1c(=O)n(-c3ccccc3C(F)(F)F)nnc21", "growth": "-50.3% (active)"}, {"smiles": "CN1CCC(COc2cnc(-c3cccc(Cn4nc(-c5cccc(C#N)c5)ccc4=O)c3)nc2)CC1", "growth": "87.4%"}, {"smiles": "CC(C)(C)c1ccc(C(=O)Nc2sc3cc(O)ccc3c2C(N)=O)cc1", "growth": "46.8%"}, {"smiles": "CC(O)c1cc2ccccc2c(=O)o1", "note": "(centres undefined)", "growth": "98.7%"}, {"smiles": "COc1ccc2c(c1)C=CC(C#N)N2C(=O)c1ccccc1", "note": "(centres undefined)", "growth": "13.1%"}, {"smiles": "COC(=O)c1cc(=O)nc(N/N=C/c2ccc(C)cc2)s1", "growth": "110%"}, {"smiles": "CCN(CC)CCNC(=O)c1cn2ncnc(Oc3ccc(NC(=O)Nc4ccc(Cl)c(C(F)(F)F)c4)cc3)c2c1C", "growth": "-80.7% (active)"}, {"smiles": "Nc1ncnc2[nH]c(=O)[nH]c12", "growth": "97.8%"}, {"smiles": "O=C(O)CCCN1C(=O)NC2(C1=O)c1ccccc1-c1ccccc12", "growth": "98.2%"}, {"smiles": "COc1ccc(S(=O)(=O)NCCCNc2nccc(-n3ccc4cccnc43)n2)cc1", "growth": "76.2%"}, {"smiles": "COc1cc2ncnc3c2cc1OCCCCCN(C)Cc1ccc(Br)cc1N3", "growth": "-26.6% (active)"}, {"smiles": "O=S(=O)(Nc1ccccc1)c1ccc(C2CC3(Cl)C(Cl)=C(Cl)C2(Cl)C3(Cl)Cl)cc1", "note": "(centres undefined)", "growth": "62.2%"}, {"smiles": "C=C1CC[C@@H]2C(C)(C)[C@@H](O)CC[C@@]2(C)[C@@H]1COc1ccc2ccc(=O)oc2c1", "growth": "53.1%"}, {"smiles": "CC1(C)CC[C@]2(C(=O)N3CCOCC3)CC[C@]3(C)C(=CC[C@@H]4[C@@]5(C)C/C(=C/c6ccccn6)C(=O)C(C)(C)[C@@H]5CC[C@]43C)[C@@H]2C1", "growth": "40.8%"}, {"smiles": "COc1ccc(C(CC(=O)c2ccc3c(c2)OCO3)C(=O)O)cc1OC", "note": "(centres undefined)", "growth": "114% and 103%"}, {"smiles": "Cn1nc(-c2ccc(Cl)cc2)nc2c(=O)n(C)c(=O)nc1-2", "growth": "-73.2% (active)"}, {"smiles": "O=Cc1c[nH]c2ccc(NC(=O)OCc3ccccc3)cc12", "growth": "109%"}, {"smiles": "Nc1cccc2cccc(O)c12", "growth": "82.6%"}, {"smiles": "OCCCC1CCN(C(Cc2ccccc2)c2ccccc2)CC1", "note": "(centres undefined)", "growth": "95.2%"}, {"smiles": "CN(C)c1ccc(/C=C/C(=O)c2ccc(-n3cc(CN4CCN(c5cc6c(cc5F)c(=O)c(C(=O)O)cn6C5CC5)CC4)nn3)cc2)cc1", "growth": "32.9%"}, {"smiles": "CCOC(=O)c1nc(Nc2ccc(C(C)=O)cc2)sc1C", "growth": "96.9%"}, {"smiles": "O=C1C(Cl)=C(Nc2ccc(S(=O)(=O)c3ccc(NC4=C(Cl)C(=O)c5ccccc5C4=O)cc3)cc2)C(=O)c2ccccc21", "growth": "-60.1% (active)"}, {"smiles": "CCCCCCCCOc1ccc(/C=N/Nc2cc(C)nc3ccc(Cl)cc23)cc1", "growth": "-49.9% (active)"}, {"smiles": "CCOC(=O)COc1c(C)cc(SSc2cc(C)c(OCC(=O)OCC)c(C)c2)cc1C", "growth": "109%"}, {"smiles": "CN(C)c1nc(N)nc(Cn2c(-c3nonc3N)nc3ccccc32)n1", "growth": "23.2%"}, {"smiles": "CCN1C(=O)N(CC)C2C1NN=c1s/c(=C\\c3ccc([N+](=O)[O-])cc3)c(=O)n12", "note": "(centres undefined)", "growth": "7.94% (active)"}, {"smiles": "O=Nc1c(-c2c(O)[nH]c3cc(Br)ccc23)[nH]c2ccccc12", "growth": "-34.2% (active)"}, {"smiles": "CN(C)CCC(=O)c1ccc(O)cc1", "growth": "107%"}, {"smiles": "O=C1COCCN1c1ccc(Nc2nc(Cl)nc(OCc3cn(Cc4ccccc4)nn3)n2)cc1", "growth": "62.1%"}, {"smiles": "CCOC(=O)n1cc(C2=C(c3cn(C)c4ccccc34)COC2=O)c2ccccc21", "growth": "29.5%"}, {"smiles": "COC(=O)C1(C)COP(=O)(NC23CC4CC(CC(C4)C2)C3)OC1", "note": "(centres undefined)", "growth": "110%"}, {"smiles": "CC1Cc2c(N(C)C)ncnc2N(C)c2ccc(O)cc21", "note": "(centres undefined)", "growth": "79.4%"}]}]}
